The source of these data is PubChem BioAssay (NCATS).

Experiment [1] deals with Lysosomal acid glucosylceramidase (Homo sapiens) (UniProt P04062). Briefly: Glucocerebrosidase-p2 (AID 348; in the data active = potency below about 10 µM; note: potency is the fitted concentration of half-maximal effect). The note with it: purified GBA, blue fluorogenic substrate, 40 min. A digest of the protocol:
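Normal human glucocerebrosidase (0.2 nM) with blue fluorogenic substrate (80 uM final) in citrate/phosphate pH 5.9 with 10mM sodium taurocholate, 0.01% tween-20; 40 min RT, NaOH/glycine stop; fluorescence Ex 365/Em 440; AC50 from a titration from 0.6 nM upwards.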

A short description of experiment [2]: AP1 Signaling Pathway (AID 357; active = well fitted curve in either direction with a large enough effect, not every such curve was filed as active; note: % is set by controls: 0 for no effect and ±100 for the full control effect). The note with it: ME-180 AP-1-bla reporter, EGF-induced, beta-lactamase ratio, 5 h; at 7.69 µM (top of the series) unless noted. A digest of the protocol: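 Titration-series screen for positive or negative modulators of EC50 EGF-induced signaling in ME-180 cells carrying an AP-1-driven beta-lactamase reporter. After 5 hours at 37 degrees Celsius, CCF4 460nm/530nm emission ratio gave %Activity; AC50 values derived.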

Experiment [3] has as its target Cytochrome P450 1A2 (Homo sapiens) (UniProt P05177). Briefly: p450-cyp1a2 (AID 410; calls by dose curve; note: potency is the fitted concentration of half-maximal effect). To be noted: recombinant CYP1A2, luciferin-ME demethylation, luminescence; series mostly up to 57 µM. A digest of the protocol:
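O-Demethylation of luciferin 6' methyl ether by human CYP1A2 is monitored as luciferase luminescence. Substrate sits at Km (100uM); enzyme is 20nM. Values are scaled to 57 uM furafylline as maximal inhibition.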

A short description of experiment [4]: NFAT Signaling Pathway (AID 444; active = well fitted curve in either direction with a large enough effect, not every such curve was filed as active;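 note: carbachol stimulus at about its EC50 of 1 µM final; % is set by controls: 0 for no effect and ±100 for the full control effect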). The note with it: Jurkat NFAT-bla M1, carbachol, beta-lactamase ratio, 5 h; at 7.69 µM (top of the series) unless noted. The method in brief: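 Read-out: CCF4 FRET ratio (460 nm/530 nm) after 1 h RT dye loading, used for %activity and AC50 from titration series. Cells: Jurkat NFAT-β-lactamase/M1 line, treated with compound plus 1 uM carbachol for 5 h, 37 °C.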

Experiment [5] in a line: Stat Signaling Pathway (AID 446; active = well fitted curve in either direction with a large enough effect, not every such curve was filed as active;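 note: ME-180 cervical cancer cells given 40 pM IL-6 alongside compound; SIE-controlled beta-lactamase reporter measured as 460/530 nm FRET emission ratio; % is set by controls: 0 for no effect and ±100 for the full control effect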). To be noted: ME-180 SIE beta-lactamase reporter, IL-6 stimulated, 5 h; series mostly up to 7.69 µM. A digest of the protocol:
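Compound effects on IL-6-induced STAT reporter activity were measured in ME-180 cells. After overnight culture, cells were co-treated with 40 pM IL-6 for 5 hrs before beta-lactamase substrate loading at room temperature.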

Experiment [6] deals with Glucocorticoid receptor (Homo sapiens) (UniProt P04150). The experiment is described as follows: GR-GFP Redistribution (AID 450;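 active = compounds whose dose series gives a full or clear partial fitted curve of increased nuclear translocation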; note: potency is the fitted concentration of half-maximal effect). To be noted: U2OS GR-GFP nuclear translocation, laser cytometry, 2 h.
Experiment [7] shares this target. The experiment is described as follows: GR-EFC Redistribution (AID 451; calls by dose curve; note: potency is the fitted concentration of half-maximal effect). To be noted: CHO-K1 GR-EFC translocation, beta-gal luminescence, 2 h. The method in brief: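 Translocation of GR-ED fusion to nuclear EA restores b-gal, read by luminescence after 1 h room-temperature detection. Engineered CHO-K1 biosensor cells, 1,000/well, exposed 2 h at 37 C to titrations up to 46 uM final.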

Experiment [8] has as its target Mitogen-activated protein kinase 10 (Mus musculus) (UniProt Q61831). The experiment is described as follows: JNK3 AlphaScreen Assay (AID 530; active = well fitted curve in either direction with a large enough effect, not every such curve was filed as active;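 note: kinase came from lysate of stimulated human HepG2 cells; signal reports phosphorylation of biotinylated GST-cJun 1-79 at Ser73 with 10 µM ATP; % is set by controls: 0 for no effect and ±100 for the full control effect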). The note with it: JNK3 lysate, c-Jun phosphorylation; series mostly up to 57.1 µM. A digest of the protocol: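 qHTS titrations with 15 min compound pre-incubation before adding ATP (10 uM final). Read-out: AlphaScreen of Ser73-phosphorylated biotin-GST-cJun using HepG2 lysate JNK3 activated by IL-1β and TNFα.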
On the technique in general: Alpha assays give light when donor and acceptor beads are brought close together.

Experiment [9] deals with Cytochrome P450 3A4 (Homo sapiens) (UniProt P08684). Briefly: qHTS Assay for Activators of Cytochrome P450 3A4 (AID 885). Note: nearly all actives have a fitted effect of over 65% in size. To be noted: recombinant CYP3A4, Luciferin-PPXE luminescence, 60 min; series mostly up to 57.1 µM. A digest of the protocol: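 CYP3A4 activity: Luciferin-PPXE O-dealkylation, 25uM substrate, 200mM KPO4, RT throughout. Read-out is luciferase luminescence; higher values reflect activation.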
(Quantitative high-throughput screening tests each substance at several concentrations.)

The target of experiment [10] is Dual specificity protein kinase CLK4 (Homo sapiens) (UniProt Q9HAZ1). The experiment is described as follows: qHTS Assay for Inhibitors of CDC-like Kinase 4 (ADP-Glo Assay) (AID 1771). Note: nearly all actives have a fitted effect of over 70% in size. Note: potency is the fitted concentration of half-maximal effect. The note with it: recombinant CLK4, ADP-Glo luminescence; series mostly up to 80 µM. A digest of the protocol: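 Compounds are pin-transferred onto substrate mix (100 uM RS peptide, 1 uM ATP), then 25 nM Clk4 is added. After 1 hr at room temperature, ADP-Glo reagent runs 45 min, detection reagent 30 min, then luminescence is read.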

For experiment [11] the target is unchanged. The experiment is described as follows: qHTS Assay for Inhibitors of CDC-like Kinase 4 (ADP-FP Assay) (AID 1795). Note: nearly all actives have a fitted effect of over 60% in size. Note: potency is the fitted concentration of half-maximal effect. To be noted: Transcreener ADP fluorescence polarization; series mostly up to 50 µM. A digest of the protocol: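 Recombinant Clk4 (6.25 nM) phosphorylated 100 uM RS repeat peptide with 1 uM ATP in 25 mM Tris pH 7.5, 10 mM MgCl2, 0.5 mM EGTA, 2.5 mM DTT, 0.01% Triton X-100 for 1 h. ADP was detected by Transcreener ADP2 competitive fluorescence polarization after 30 min at room temperature.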

The target of experiment [12] is Ubiquitin carboxyl-terminal hydrolase 1 (Homo sapiens) (UniProt O94782). The experiment is described as follows: Inhibitors of USP1/UAF1: Pilot qHTS (AID 504865). Note: nearly all actives have a fitted effect of over 35% in size. Note: potency is the fitted concentration of half-maximal effect. The note with it: purified USP1/UAF1, Ub-rhodamine cleavage fluorescence; series mostly up to 54.9 µM. A digest of the protocol: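 USP1/UAF1 complex at 1 nM preincubated 15 min at room temperature with compound, then Ub-Rho substrate added at 150 nM final. Fluorescence (480/540 nm) read kinetically in 50 mM HEPES pH 7.8, 0.5 mM EDTA, 1 mM TCEP, 0.1 mg/ml BSA, 0.01% Tween-20.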

The target in experiment [13] is 3',5'-cyclic-AMP phosphodiesterase 4B (Homo sapiens) (UniProt Q07343). Briefly: qHTS Assay for Inhibitors of PDE-IV (AID 607; active = well fitted activation curve with a large enough effect in the main read-out, with a control signal flat, not every such curve was filed as active; note: % of control where 0% means no effect). The note with it: HEK293 ACTOne CNG channel cells, membrane potential fluorescence; series mostly up to 22.9 µM. The method in brief:
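ACTOne HEK293 cells carry a modified cAMP-gated CNG channel and express endogenous PDE4; plated 1000 cells/well, compounds up to 22.9 uM final. Membrane-potential dye fluorescence (ex 535/em 590) was read; parental cells received 10 uM forskolin + 100 uM RO 20-1724.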

For experiment [14], the target named is Cytochrome P450 2C19 (Homo sapiens) (UniProt P33261). The experiment is described as follows: qHTS Assay for Inhibitors and Substrates of Cytochrome P450 2C19 (AID 899). Note: potency is the fitted concentration of half-maximal effect; nearly all actives have a fitted effect of over 60% in size. The note with it: recombinant CYP2C19, luciferin-H EGE luminescence; series mostly up to 57.1 µM. The method in brief:
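Reactions contain 5nM enzyme, 10uM Luciferin-H EGE (KM) and 50mM KPO4; compound preincubates 10 min at 37C, NADPH regeneration starts turnover for 60 min. Luminescence after detection reagent gives activity.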

Experiment [15] deals with Dual specificity protein kinase CLK4 (Homo sapiens) (UniProt Q9HAZ1). The experiment is described as follows: qHTS Assay for Inhibitors of CDC-like Kinase 4 (Kinase-Glo Assay) (AID 1770). Note: potency is the fitted concentration of half-maximal effect; nearly all actives have a fitted effect of over 65% in size. To be noted: recombinant Clk4, Kinase-Glo ATP depletion luminescence; series mostly up to 66.7 µM. A digest of the protocol:
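25 nM Clk4 with 100 uM RS repeat peptide and 1 uM ATP (final) in Tris pH7.5, 10 mM MgCl2, 4.5 h at room temperature. Remaining ATP measured by Kinase-Glo luciferase luminescence.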

The nature of experiment [16]: qHTS Assay for Identification of Small Molecule Agonists for Hypoxia Response Element Signaling Pathway (AID 914; active = well fitted activation curve with a large enough effect in the signal ratio, with a control signal flat, not every such curve was filed as active; the % refers to the signal ratio; note: % of control where 0% means no effect). To be noted: ME-180 (cervical carcinoma) HRE-bla reporter, beta-lactamase ratio, CoCl2, 17 h; activation: stronger effect = higher value. The method in brief: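 A beta-lactamase reporter under hypoxia response element control in ME-180 cells served as the system. Compound titrations plus EC50 CoCl2 ran 17 h at 37 degrees Celsius; AC50 values were fitted from %Activity.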

Experiment [17] addresses Cytochrome P450 2D6 (Homo sapiens) (UniProt P10635). The experiment is described as follows: qHTS Assay for Inhibitors and Substrates of Cytochrome P450 2D6 (AID 891). Note: potency is the fitted concentration of half-maximal effect; nearly all actives have a fitted effect of over 60% in size. To be noted: recombinant CYP2D6, luciferin-ME EGE luminescence; series mostly up to 57.1 µM. A digest of the protocol:
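Luminescent read-out of luciferin formed by 5 nM human CYP2D6 demethylating 30 uM Luciferin-ME EGE (Km level) over 60 min at room temperature after NADPH regeneration addition. Data normalized to full inhibition by 1.43 uM quinidine.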

A number with no mark means an inactive call. Records with an inconclusive call do not appear. Activity calls are given as the source filed them. Unless noted, calls come from the whole dose curve; as a rule, active = well fitted curve in the direction sought with a large enough effect; inconclusive = small, poorly fitted or top-dose-only effect, or another doubt; inactive = no such curve, though single readings can be large; an effect the other way counts as inactive or inconclusive.

Ubiquitin carboxyl-terminal hydrolase 1 (Homo sapiens), sequence (O94782 whole entry, looked up): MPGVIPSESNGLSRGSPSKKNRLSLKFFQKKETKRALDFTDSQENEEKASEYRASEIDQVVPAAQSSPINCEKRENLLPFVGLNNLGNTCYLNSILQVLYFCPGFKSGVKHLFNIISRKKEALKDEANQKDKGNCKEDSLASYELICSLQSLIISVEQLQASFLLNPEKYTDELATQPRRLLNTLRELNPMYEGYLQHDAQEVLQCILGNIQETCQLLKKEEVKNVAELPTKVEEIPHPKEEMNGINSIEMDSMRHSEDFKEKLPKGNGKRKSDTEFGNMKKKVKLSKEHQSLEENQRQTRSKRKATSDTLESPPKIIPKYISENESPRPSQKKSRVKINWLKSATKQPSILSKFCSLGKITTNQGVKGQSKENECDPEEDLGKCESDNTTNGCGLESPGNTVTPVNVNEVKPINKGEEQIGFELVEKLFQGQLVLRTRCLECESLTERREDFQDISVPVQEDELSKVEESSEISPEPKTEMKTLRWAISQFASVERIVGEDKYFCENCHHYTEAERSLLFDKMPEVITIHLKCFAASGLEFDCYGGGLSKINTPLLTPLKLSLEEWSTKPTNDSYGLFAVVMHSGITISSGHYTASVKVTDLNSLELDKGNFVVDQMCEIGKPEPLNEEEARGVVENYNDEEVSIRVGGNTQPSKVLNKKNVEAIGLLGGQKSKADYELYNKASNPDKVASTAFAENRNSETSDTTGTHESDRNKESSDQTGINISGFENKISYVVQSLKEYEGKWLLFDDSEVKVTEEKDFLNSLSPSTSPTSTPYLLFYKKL
Glucocorticoid receptor (Homo sapiens), sequence (P04150 whole entry, looked up, the tested form may be a part): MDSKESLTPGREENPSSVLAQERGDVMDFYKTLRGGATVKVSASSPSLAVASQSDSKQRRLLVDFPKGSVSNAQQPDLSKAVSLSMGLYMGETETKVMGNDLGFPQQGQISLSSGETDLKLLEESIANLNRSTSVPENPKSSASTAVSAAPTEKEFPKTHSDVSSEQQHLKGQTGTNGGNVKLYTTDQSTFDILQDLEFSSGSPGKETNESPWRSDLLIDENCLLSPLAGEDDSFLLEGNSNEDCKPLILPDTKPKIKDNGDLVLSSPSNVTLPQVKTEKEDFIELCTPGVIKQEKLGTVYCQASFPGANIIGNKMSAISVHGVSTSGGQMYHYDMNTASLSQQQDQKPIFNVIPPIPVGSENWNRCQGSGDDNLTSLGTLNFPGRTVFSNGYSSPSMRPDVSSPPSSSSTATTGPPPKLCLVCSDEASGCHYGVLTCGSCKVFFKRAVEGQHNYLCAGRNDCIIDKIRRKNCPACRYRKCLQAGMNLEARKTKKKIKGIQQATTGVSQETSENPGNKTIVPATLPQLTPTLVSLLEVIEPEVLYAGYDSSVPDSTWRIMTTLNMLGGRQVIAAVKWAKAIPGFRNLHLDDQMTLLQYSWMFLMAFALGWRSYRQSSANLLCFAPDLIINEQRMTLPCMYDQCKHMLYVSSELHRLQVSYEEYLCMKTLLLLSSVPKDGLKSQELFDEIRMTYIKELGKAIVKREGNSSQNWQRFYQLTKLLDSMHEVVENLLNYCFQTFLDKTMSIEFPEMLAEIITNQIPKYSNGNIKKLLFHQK
Cytochrome P450 1A2 (Homo sapiens), sequence (P05177 whole entry, looked up): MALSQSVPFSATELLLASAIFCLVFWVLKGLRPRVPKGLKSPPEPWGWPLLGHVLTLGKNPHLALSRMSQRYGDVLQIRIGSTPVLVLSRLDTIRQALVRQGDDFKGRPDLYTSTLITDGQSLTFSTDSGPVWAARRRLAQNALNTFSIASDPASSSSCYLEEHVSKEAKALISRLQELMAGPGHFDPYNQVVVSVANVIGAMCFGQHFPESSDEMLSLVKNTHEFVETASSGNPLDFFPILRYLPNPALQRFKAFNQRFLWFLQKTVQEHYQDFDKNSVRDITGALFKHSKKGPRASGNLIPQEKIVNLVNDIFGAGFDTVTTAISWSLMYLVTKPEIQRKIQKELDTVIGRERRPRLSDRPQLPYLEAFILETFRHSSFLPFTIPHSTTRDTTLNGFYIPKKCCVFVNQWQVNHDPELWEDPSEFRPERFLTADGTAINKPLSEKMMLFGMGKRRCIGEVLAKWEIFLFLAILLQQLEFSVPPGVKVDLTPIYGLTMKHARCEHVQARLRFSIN
Cytochrome P450 3A4 (Homo sapiens), sequence (P08684 whole entry, looked up): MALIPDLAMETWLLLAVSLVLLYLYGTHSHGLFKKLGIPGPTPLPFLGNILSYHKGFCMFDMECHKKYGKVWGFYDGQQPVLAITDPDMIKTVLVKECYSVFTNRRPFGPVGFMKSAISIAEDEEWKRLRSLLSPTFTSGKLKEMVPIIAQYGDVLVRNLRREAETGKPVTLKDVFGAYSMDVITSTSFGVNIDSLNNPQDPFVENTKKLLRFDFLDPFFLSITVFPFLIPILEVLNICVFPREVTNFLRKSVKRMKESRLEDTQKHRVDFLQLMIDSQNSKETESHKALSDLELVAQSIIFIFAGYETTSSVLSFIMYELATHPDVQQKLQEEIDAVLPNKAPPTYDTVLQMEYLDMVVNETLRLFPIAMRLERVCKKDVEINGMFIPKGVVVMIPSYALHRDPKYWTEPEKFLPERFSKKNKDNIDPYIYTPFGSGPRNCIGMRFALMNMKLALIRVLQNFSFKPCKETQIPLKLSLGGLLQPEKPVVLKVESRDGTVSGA
Dual specificity protein kinase CLK4 (Homo sapiens), sequence (Q9HAZ1 whole entry, looked up): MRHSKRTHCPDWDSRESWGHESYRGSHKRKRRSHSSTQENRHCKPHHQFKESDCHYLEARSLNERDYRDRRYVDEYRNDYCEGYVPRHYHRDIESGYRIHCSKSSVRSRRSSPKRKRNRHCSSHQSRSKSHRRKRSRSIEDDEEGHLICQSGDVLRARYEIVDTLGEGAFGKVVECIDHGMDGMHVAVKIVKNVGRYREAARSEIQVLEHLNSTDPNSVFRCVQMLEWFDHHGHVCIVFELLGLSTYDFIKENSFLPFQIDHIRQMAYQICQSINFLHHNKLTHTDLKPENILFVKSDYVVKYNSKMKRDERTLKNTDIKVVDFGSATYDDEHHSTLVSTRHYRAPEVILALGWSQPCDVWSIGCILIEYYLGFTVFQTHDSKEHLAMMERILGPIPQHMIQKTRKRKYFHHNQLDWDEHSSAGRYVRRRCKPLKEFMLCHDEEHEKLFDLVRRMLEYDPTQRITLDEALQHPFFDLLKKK
3',5'-cyclic-AMP phosphodiesterase 4B (Homo sapiens), sequence (Q07343 whole entry, looked up): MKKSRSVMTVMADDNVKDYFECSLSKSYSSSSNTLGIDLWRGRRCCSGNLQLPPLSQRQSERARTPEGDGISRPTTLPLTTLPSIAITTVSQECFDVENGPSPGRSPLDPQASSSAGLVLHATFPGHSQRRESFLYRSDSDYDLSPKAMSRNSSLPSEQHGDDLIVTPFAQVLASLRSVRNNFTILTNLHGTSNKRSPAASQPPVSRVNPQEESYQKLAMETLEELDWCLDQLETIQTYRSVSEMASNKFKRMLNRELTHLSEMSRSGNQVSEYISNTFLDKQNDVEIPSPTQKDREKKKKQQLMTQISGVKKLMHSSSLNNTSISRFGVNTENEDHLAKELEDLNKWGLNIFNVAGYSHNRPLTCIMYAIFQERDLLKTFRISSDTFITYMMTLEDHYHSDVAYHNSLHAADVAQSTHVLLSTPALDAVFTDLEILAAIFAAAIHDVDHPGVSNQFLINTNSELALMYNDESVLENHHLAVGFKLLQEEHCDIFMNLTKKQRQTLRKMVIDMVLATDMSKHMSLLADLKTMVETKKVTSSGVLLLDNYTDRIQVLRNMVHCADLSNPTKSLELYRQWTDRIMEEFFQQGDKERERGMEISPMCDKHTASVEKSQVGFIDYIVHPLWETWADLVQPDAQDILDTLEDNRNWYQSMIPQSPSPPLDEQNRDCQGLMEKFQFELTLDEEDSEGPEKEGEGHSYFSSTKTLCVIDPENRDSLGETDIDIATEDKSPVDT
Lysosomal acid glucosylceramidase (Homo sapiens), sequence (P04062 whole entry, looked up): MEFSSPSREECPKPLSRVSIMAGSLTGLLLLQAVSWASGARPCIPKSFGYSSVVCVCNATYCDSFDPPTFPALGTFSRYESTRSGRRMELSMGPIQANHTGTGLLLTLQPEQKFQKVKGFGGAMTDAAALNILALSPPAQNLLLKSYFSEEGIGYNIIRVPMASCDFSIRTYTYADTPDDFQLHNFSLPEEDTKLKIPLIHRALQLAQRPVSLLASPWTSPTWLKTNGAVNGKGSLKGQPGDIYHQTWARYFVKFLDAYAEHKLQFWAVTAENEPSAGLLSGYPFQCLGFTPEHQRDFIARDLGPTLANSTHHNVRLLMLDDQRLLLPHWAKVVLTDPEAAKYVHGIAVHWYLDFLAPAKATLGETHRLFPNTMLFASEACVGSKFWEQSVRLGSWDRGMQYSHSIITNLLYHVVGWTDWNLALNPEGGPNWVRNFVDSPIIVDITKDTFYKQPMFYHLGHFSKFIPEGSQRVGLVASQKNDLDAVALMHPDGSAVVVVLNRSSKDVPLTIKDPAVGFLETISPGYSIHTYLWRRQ
Cytochrome P450 2C19 (Homo sapiens), sequence (P33261 whole entry, looked up): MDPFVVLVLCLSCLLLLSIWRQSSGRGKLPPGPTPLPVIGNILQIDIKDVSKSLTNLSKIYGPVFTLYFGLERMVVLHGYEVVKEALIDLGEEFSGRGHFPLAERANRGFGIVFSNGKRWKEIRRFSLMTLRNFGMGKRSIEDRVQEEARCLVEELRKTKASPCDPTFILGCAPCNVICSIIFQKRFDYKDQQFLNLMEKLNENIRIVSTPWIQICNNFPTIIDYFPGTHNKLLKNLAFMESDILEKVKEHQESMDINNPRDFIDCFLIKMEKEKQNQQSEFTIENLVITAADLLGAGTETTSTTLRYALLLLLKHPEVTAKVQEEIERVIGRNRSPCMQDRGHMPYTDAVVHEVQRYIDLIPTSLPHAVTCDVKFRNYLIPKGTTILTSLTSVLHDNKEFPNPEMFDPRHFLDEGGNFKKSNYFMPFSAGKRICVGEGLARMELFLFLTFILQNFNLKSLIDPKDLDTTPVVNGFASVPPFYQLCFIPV

As for `c1ccc(Nc2nc(-c3cccnc3)nc3ccccc23)cc1`, the Potency was greater than 11.4 µM in experiment [1]; 0.398 µM (active) in experiment [3]; greater than 46 µM in [6]; greater than 46 µM in experiment [7]; 3.55 µM (active) in experiment [10]; 2 µM (active) in experiment [11]. Moreover, the activity change, negative = inhibition was 6.52% in [2] and 17% in [4]. In addition, the compound was called inactive in experiment [5] and in experiment [9]. Besides, the Potency result in [8] and in experiment [12] was “inactive” each time.
As for `COc1ccc2[nH]cc(CCNc3ncncc3-c3ccc4c(c3)OCO4)c2c1`, the Potency in experiment [1] is greater than 11.4 µM; in experiment [6] it was greater than 46 µM; in [7], greater than 46 µM; in [10], 7.08 µM (active); in experiment [11], 10 µM (active). Further, the activity change, negative = inhibition in [2] was -27.8%. In addition, the compound was classed as inactive in experiment [5]. In addition, the Potency result in [8], in [13] and in experiment [12] was “inactive” throughout.
For `FC(F)(F)c1ccccc1-c1nc(NCc2cccnc2)c2ccccc2n1`, the results for the activity change, negative = inhibition in experiment [2] and in [4] were 5.72% and 3.45%, respectively. Further, the Potency in experiment [3] was 2 µM (active); in [6], greater than 46 µM; in experiment [7], greater than 46 µM; in experiment [14], 3.98 µM (active); in experiment [12], 12.6 µM (active). In addition, the compound was classed as inactive in experiment [5] and in [9]. Also, the Potency result in experiment [8], in [10] and in experiment [11] was “inactive” throughout.
As for `COCCn1c(=O)c(-c2ccc(F)cc2)nc2cnc(Nc3cccc(OC)c3)nc21`, the values for the activity change, negative = inhibition in experiment [2] and in [4] were -8.42% and -5.01%, respectively. Moreover, the figures for the Potency in experiment [3], in experiment [6] and in [7] were 3.16 µM (active), greater than 9.22 µM and greater than 46 µM, respectively. For the same compound, in experiment [5], the result was inactive. Besides, the Potency entry in experiment [13], in experiment [10], in [11] and in experiment [12] was “inactive” each time.
`COc1cccc(-c2ccc3ncnc(NCc4ccc(OC)cc4OC)c3c2)c1`: the Potency in experiment [1] was greater than 11.4 µM; in experiment [3], 2.51 µM (active); in [6] it was greater than 46 µM; in experiment [7], greater than 46 µM; in [15], 35.5 µM (active); in experiment [10], 3.16 µM (active). The activity change, negative = inhibition in experiment [4] was -18.9%. For the same compound, the outcome in experiment [5] and in experiment [9] was inactive. The Potency result in [8] and in experiment [12] was “inactive” in each case.
In the case of `CC(=O)NCCNc1nc(-c2cccc(C#N)c2)nc2ccccc12`, the Potency in [1] is greater than 11.4 µM; in experiment [6], greater than 46 µM; in [7] it was greater than 46 µM; in experiment [15] it was 28.2 µM (active). Also, the activity change, negative = inhibition in experiment [2] is 2.77%; in [4], 12.4%. Further, in [5], the compound was called inactive. Besides, the Potency result in experiment [8], in [13] and in experiment [12] was “inactive” throughout.
As to `COc1ccc(Oc2ncc3nc(-c4ccc(F)cc4)c(=O)n(CCC#N)c3n2)cc1`, the Potency in experiment [1] was greater than 11.4 µM; in experiment [6] it was greater than 9.22 µM; in experiment [7], greater than 46 µM. Further, the activity change, negative = inhibition was -16.1% in [2] and 1.8% in experiment [4]. In experiment [5], the compound was called inactive. Further, the Potency result in [8], in [13], in [10], in experiment [11] and in experiment [12] was “inactive” each time.
On to `c1ccc2c(NCCN3CCOCC3)nc(-c3ccoc3)nc2c1`, for which the Potency was greater than 11.4 µM in [1], 5.01 µM (active) in experiment [3], greater than 46 µM in experiment [6] and greater than 46 µM in experiment [7]. Besides, the activity change, negative = inhibition is 1.61% in experiment [2] and -7.47% in [4]. Moreover, the outcome in experiment [5] and in experiment [9] was inactive. The Potency entry in experiment [8], in experiment [10], in experiment [11] and in experiment [12] was “inactive” each time. Further, the activation in experiment [16] is -2.73%.
Turning to `CCNc1ncc2nc(CCc3ccccc3)c(=O)n(CCC#N)c2n1`, the results for the activity change, negative = inhibition in experiment [2] and in [4] were -12.2% and -10.7%, respectively. Also, the Potency was 3.98 µM (active) in experiment [3], greater than 9.22 µM in experiment [6], greater than 46 µM in experiment [7] and 0.158 µM (active) in experiment [17]. The result in [5] and in [9] was inactive. Moreover, the Potency entry in experiment [8], in [10], in experiment [11] and in experiment [12] was “inactive” each time.
On to `COCCNc1ncnc2ccc(-c3ccccc3OC)cc12`, for which the activity change, negative = inhibition in [2] was -6.49%; in experiment [4] it was 2.23%. Besides, the Potency in [3] is 2 µM (active); in [6], greater than 46 µM; in experiment [7] it was greater than 46 µM; in experiment [14] it was 5.01 µM (active); in experiment [15] it was 15.8 µM (active); in experiment [10], 10 µM (active). The result in experiment [5] and in [9] was inactive. The Potency entry in [13] and in experiment [12] was “inactive” throughout.
